Unmarked numbers belong to inactive results. Results filed as inconclusive are left out. A call without a number means that no potency is given here. Activity calls are given as the source filed them. Unless noted, the call rests on the fitted dose curve; in most records, active means well fitted curve in the direction sought with a large enough effect; inconclusive means small, poorly fitted or top-dose-only effect, or another doubt; inactive means no such curve, though single readings can be large; an effect the other way counts as inactive or inconclusive.
What was measured:
[1] = biological target: Lysosomal acid glucosylceramidase (Homo sapiens) (UniProt P04062); assay: Glucocerebrosidase-p2 (AID 348; in the data active means potency below about 10 µM; further: potency means the concentration at half of the fitted maximal effect); conditions: purified GBA, blue fluorogenic substrate, 40 min
Chain of Lysosomal acid glucosylceramidase (Homo sapiens) (P04062 whole entry, looked up): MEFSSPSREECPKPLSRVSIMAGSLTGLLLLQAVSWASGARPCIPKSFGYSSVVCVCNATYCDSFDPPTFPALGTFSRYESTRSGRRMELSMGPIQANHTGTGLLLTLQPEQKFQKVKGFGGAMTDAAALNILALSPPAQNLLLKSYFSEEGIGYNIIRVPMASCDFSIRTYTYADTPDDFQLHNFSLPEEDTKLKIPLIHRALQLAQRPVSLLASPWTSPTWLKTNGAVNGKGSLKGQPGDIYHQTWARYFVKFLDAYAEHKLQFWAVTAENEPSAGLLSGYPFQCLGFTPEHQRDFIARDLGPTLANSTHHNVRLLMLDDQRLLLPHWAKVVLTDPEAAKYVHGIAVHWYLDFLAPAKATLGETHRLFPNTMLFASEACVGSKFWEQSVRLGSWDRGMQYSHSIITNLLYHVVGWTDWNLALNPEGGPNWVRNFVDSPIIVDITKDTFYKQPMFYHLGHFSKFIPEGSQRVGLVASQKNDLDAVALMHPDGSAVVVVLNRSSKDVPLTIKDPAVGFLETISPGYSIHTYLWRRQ
In short: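 Compounds titrated from 0.6 nM upwards against 0.2 nM enzyme in pH 5.9 citric acid/KH2PO4, taurocholate, tween-20; blue fluorogenic substrate 80 uM, 40 min room temperature, stopped and read Ex 365/Em 440 for AC50.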

[2] = AP1 Signaling Pathway (AID 357; active means well fitted curve in either direction with a large enough effect, not every such curve was filed as active;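 further: ME-180 reporter cells stimulated with EGF at its EC50 level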); conditions: ME-180 AP-1-bla reporter, EGF-induced, beta-lactamase ratio, 5 h; at 7.69 µM (top of the series) unless noted
In short: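 Titration-series screen for positive or negative modulators of EC50 EGF-induced signaling in ME-180 cells carrying an AP-1-driven beta-lactamase reporter. After 5 hours at 37 degrees Celsius, CCF4 460nm/530nm emission ratio gave %Activity; AC50 values derived.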

[3] = NFAT Signaling Pathway (AID 444; active means well fitted curve in either direction with a large enough effect, not every such curve was filed as active;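 further: carbachol stimulus at about its EC50 of 1 µM final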); conditions: Jurkat NFAT-bla M1, carbachol, beta-lactamase ratio, 5 h; at 7.69 µM (top of the series) unless noted
In short: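 Jurkat cells carrying an NFAT-driven β-lactamase reporter and co-transfected muscarinic M1 receptor were treated with compound plus carbachol (1 uM final, an EC50 level) for 5 h at 37 °C. CCF4 loading followed for 1 h at RT; 460/530 nm ratio gave %activity.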

[4] = Stat Signaling Pathway (AID 446; active means well fitted curve in either direction with a large enough effect, not every such curve was filed as active;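 further: ME-180 cervical cancer cells given 40 pM IL-6 alongside compound; SIE-controlled beta-lactamase reporter measured as 460/530 nm FRET emission ratio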); conditions: ME-180 SIE beta-lactamase reporter, IL-6 stimulated, 5 h; at 7.69 µM (top of the series) unless noted
In short: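 ME-180 cells carrying a SIE-driven beta-lactamase reporter are stimulated with 40 pM IL-6 for 5 h at 37C in the presence of compound. The 460/530 nm FRET substrate ratio is read after 2.5 h at RT. Data are normalised to 300 pM IL-6 and to 125 nM JAK inhibitor controls.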

[5] = biological target: Glucocorticoid receptor (Homo sapiens) (UniProt P04150); assay: GR-GFP Redistribution (AID 450;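 active means compounds whose dose series gives a full or clear partial fitted curve of increased nuclear translocation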; further: potency means the concentration at half of the fitted maximal effect); conditions: U2OS GR-GFP nuclear translocation, laser cytometry, 2 h
Chain of Glucocorticoid receptor (Homo sapiens) (P04150 whole entry, looked up, the tested form may be a part): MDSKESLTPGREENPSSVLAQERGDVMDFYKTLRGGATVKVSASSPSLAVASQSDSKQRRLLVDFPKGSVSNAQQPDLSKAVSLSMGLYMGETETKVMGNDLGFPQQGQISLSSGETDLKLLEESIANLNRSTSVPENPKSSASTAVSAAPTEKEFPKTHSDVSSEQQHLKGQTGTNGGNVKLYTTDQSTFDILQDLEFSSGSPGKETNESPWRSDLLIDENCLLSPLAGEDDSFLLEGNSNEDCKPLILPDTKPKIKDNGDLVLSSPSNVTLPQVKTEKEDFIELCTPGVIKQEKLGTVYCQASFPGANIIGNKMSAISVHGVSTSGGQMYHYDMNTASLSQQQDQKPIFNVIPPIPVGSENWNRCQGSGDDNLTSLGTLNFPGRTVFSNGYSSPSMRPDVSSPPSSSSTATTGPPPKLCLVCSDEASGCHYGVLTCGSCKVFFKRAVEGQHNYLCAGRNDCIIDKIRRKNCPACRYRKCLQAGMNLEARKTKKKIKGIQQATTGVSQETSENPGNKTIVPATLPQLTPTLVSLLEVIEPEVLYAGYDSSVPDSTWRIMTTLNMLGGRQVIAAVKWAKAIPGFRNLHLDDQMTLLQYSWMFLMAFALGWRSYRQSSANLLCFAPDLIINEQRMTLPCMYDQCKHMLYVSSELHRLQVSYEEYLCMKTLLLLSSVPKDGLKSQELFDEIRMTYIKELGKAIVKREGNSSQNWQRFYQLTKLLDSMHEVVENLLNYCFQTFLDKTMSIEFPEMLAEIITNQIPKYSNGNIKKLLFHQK

[6] = biological target: Glucocorticoid receptor (Homo sapiens) (UniProt P04150); assay: GR-EFC Redistribution (AID 451; calls by dose curve; further: potency means the concentration at half of the fitted maximal effect); conditions: CHO-K1 GR-EFC translocation, beta-gal luminescence, 2 h
In short: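 CHO-K1 cells stably expressing nuclear-localized β-gal enzyme acceptor and GR fused C-terminally to the enzyme donor fragment; ligand-driven nuclear translocation restores β-gal by complementation. Compounds titrated up to 46 uM final, 2 h at 37 °C; luminescence read.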

[7] = biological target: Mitogen-activated protein kinase 10 (Mus musculus) (UniProt Q61831); assay: JNK3 AlphaScreen Assay (AID 530; active means well fitted curve in either direction with a large enough effect, not every such curve was filed as active;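 further: kinase came from lysate of stimulated human HepG2 cells; signal reports phosphorylation of biotinylated GST-cJun 1-79 at Ser73 with 10 µM ATP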); conditions: JNK3 lysate, c-Jun phosphorylation; series mostly up to 57.1 µM
In short: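 Inhibitors reduce antibody binding to phosphorylated biotin-cJun, lowering AlphaScreen luminescence. Lysates from HepG2 cells pre-activated by IL-1beta plus TNF-alpha supplied JNK3; compounds were titrated.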

[8] = biological target: Dual specificity protein kinase CLK4 (Homo sapiens) (UniProt Q9HAZ1); assay: qHTS Assay for Inhibitors of CDC-like Kinase 4 (Kinase-Glo Assay) (AID 1770); conditions: recombinant Clk4, Kinase-Glo ATP depletion luminescence; series mostly up to 66.7 µM; further: nearly all actives have a fitted effect of over 65% in size; further: potency means the concentration at half of the fitted maximal effect
Chain of Dual specificity protein kinase CLK4 (Homo sapiens) (Q9HAZ1 whole entry, looked up): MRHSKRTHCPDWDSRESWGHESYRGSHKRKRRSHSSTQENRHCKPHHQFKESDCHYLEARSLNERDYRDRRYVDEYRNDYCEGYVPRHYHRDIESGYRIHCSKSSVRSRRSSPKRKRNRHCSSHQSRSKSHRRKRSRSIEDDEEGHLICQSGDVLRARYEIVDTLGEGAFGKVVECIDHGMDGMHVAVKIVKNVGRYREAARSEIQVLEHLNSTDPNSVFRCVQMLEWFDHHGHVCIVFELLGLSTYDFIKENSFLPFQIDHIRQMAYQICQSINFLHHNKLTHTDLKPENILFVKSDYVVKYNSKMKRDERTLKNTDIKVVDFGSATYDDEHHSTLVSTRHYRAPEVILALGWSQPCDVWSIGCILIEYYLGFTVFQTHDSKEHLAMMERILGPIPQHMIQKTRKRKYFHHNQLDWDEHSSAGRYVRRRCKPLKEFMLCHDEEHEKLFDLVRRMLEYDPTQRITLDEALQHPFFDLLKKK
In short: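 Readout: Kinase-Glo luminescence from ATP left after a 4.5 h room-temperature reaction of 25 nM Clk4 with 100 uM RS peptide and 1 uM ATP (final). Buffer: 25 mM Tris pH 7.5, 10 mM MgCl2.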

[9] = biological target: Dual specificity protein kinase CLK4 (Homo sapiens) (UniProt Q9HAZ1); assay: qHTS Assay for Inhibitors of CDC-like Kinase 4 (ADP-Glo Assay) (AID 1771); conditions: recombinant CLK4, ADP-Glo luminescence; series mostly up to 80 µM; further: nearly all actives have a fitted effect of over 70% in size; further: potency means the concentration at half of the fitted maximal effect
In short: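 Luminescence from ADP-Glo reports ADP produced by 25 nM Clk4 acting on 100 uM RS repeat peptide with 1 uM ATP over 1 hr at room temperature; residual ATP is depleted before ADP is converted to ATP for detection.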

[10] = biological target: Ubiquitin carboxyl-terminal hydrolase 1 (Homo sapiens) (UniProt O94782); assay: Inhibitors of USP1/UAF1: Pilot qHTS (AID 504865); conditions: purified USP1/UAF1, Ub-rhodamine cleavage fluorescence; series mostly up to 54.9 µM;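 further: rhodamine fluorescence freed from ubiquitin-rhodamine substrate followed over time; top concentration of the series differs between compounds; nearly all actives have a fitted effect of over 35% in size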
Chain of Ubiquitin carboxyl-terminal hydrolase 1 (Homo sapiens) (O94782 whole entry, looked up): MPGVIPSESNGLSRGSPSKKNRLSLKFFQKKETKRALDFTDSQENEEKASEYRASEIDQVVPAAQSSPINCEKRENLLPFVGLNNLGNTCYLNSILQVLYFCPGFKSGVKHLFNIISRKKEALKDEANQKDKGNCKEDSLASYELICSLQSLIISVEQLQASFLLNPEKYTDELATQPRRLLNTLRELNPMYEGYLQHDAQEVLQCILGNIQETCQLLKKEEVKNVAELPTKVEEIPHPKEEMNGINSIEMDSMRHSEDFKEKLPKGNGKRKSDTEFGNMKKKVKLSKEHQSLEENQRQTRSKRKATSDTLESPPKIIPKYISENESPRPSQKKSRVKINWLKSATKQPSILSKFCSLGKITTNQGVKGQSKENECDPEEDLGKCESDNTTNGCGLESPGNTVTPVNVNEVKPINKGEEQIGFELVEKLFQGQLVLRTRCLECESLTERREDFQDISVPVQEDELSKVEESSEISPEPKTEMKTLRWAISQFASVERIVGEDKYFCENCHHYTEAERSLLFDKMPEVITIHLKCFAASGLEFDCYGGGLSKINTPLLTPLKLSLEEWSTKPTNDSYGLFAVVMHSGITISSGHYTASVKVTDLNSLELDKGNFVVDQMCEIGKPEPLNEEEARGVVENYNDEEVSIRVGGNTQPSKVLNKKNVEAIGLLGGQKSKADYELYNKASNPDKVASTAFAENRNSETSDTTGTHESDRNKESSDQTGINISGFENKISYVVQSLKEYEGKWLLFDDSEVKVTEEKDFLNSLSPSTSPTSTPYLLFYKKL
In short: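 1nM USP1/UAF1 + cpd, 15 min RT; start w/ Ub-Rho 150nM final; kinetic FL 480/540 nm, 6 reads q60 s. Buffer 50mM HEPES pH 7.8, 0.5mM EDTA, 1mM TCEP, 0.01% Tween-20, 0.1 mg/ml BSA.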

[11] = Primary qHTS for small molecule stabilizers of the endoplasmic reticulum resident proteome: Secreted ER Calcium Modulated Protein (SERCaMP) assay (AID 1508630); conditions: SH-SY5Y GLuc-SERCaMP (Gaussia luciferase released on ER calcium loss) secretion, thapsigargin, luminescence; series mostly up to 38.4 µM
In short: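 GLuc-SERCaMP-expressing SH-SY5Y cells, pretreated 16 h with compound, are challenged with thapsigargin to empty ER calcium stores; after 4 h, coelenterazine is added directly to the medium and luminescence is imaged.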

[12] = biological target: Cytochrome P450 1A2 (Homo sapiens) (UniProt P05177); assay: p450-cyp1a2 (AID 410; calls by dose curve; further: potency means the concentration at half of the fitted maximal effect); conditions: recombinant CYP1A2, luciferin-ME demethylation, luminescence; series mostly up to 57 µM
Chain of Cytochrome P450 1A2 (Homo sapiens) (P05177 whole entry, looked up): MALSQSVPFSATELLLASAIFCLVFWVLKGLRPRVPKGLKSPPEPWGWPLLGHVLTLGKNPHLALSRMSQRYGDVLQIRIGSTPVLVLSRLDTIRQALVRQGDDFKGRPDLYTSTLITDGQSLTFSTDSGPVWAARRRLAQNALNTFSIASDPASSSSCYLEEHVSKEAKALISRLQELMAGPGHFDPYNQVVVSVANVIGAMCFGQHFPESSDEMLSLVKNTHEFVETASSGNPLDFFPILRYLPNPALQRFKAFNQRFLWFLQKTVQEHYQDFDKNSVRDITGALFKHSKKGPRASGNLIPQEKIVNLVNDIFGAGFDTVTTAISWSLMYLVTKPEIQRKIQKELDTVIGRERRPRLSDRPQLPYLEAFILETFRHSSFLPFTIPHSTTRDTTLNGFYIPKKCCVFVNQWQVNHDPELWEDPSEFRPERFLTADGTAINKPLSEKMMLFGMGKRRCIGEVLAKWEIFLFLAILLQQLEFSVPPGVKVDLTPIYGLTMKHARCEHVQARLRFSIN
In short: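 Luminescent readout of luciferin formed from Luciferin-ME by human CYP1A2; data normalized against complete inhibition by 57 uM furafylline. Enzyme 20nM, substrate 100uM at Km, 100mM KPO4 buffer, 60 min reaction at room temperature.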

[13] = biological target: 3',5'-cyclic-AMP phosphodiesterase 4B (Homo sapiens) (UniProt Q07343); assay: qHTS Assay for Inhibitors of PDE-IV (AID 607; active means well fitted activation curve with a large enough effect in the main read-out, with a control signal flat, not every such curve was filed as active); conditions: HEK293 ACTOne CNG channel cells, membrane potential fluorescence; series mostly up to 22.9 µM
Chain of 3',5'-cyclic-AMP phosphodiesterase 4B (Homo sapiens) (Q07343 whole entry, looked up): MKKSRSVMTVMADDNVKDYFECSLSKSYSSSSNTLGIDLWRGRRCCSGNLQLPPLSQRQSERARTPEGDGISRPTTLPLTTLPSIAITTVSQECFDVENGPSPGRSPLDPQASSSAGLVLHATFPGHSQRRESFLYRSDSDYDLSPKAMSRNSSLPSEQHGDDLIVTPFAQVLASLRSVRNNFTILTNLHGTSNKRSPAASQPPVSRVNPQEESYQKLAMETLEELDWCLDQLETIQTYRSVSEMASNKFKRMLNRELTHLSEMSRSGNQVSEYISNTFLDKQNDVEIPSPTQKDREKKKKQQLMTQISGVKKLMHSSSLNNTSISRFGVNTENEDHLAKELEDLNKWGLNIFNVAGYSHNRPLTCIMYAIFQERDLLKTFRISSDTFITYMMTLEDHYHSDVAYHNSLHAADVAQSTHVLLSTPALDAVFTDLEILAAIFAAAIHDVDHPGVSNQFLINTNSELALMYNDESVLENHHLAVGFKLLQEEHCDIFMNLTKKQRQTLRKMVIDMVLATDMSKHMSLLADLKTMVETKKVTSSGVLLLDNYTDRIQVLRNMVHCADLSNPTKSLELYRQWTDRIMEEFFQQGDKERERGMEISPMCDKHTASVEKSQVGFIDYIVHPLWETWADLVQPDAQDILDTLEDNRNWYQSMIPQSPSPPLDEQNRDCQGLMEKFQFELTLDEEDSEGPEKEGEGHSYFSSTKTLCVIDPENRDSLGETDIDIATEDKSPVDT
In short: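 HEK293 ACTOne cells with CNG channel (1000/well), endogenous PDE4; membrane potential dye, compounds up to 22.9 uM final. Fluorescence Ex 535/Em 590; RO 20-1724 (100 uM final) as reference.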

[14] = biological target: Cytochrome P450 3A4 (Homo sapiens) (UniProt P08684); assay: qHTS Assay for Activators of Cytochrome P450 3A4 (AID 885); conditions: recombinant CYP3A4, Luciferin-PPXE luminescence, 60 min; series mostly up to 57.1 µM; further: nearly all actives have a fitted effect of over 65% in size
Chain of Cytochrome P450 3A4 (Homo sapiens) (P08684 whole entry, looked up): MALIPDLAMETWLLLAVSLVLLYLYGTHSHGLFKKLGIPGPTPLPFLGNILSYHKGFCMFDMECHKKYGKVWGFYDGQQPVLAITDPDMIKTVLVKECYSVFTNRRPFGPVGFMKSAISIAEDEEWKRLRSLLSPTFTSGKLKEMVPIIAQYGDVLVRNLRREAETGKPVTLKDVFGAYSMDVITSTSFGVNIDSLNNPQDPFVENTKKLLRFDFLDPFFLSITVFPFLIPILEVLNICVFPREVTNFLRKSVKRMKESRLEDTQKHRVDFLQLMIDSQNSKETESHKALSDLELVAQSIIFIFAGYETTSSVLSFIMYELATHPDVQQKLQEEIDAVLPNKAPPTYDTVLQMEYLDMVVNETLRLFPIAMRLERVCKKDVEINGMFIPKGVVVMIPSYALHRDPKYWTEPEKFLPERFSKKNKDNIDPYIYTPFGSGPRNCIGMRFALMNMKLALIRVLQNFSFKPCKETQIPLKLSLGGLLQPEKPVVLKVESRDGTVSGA
In short: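 Human CYP3A4 (20 nM) with Luciferin-PPXE at 25 uM (its KM) in 200 mM KPO4; 10 min compound preincubation, then NADPH regeneration and 60 min reaction at RT. Luciferin read by luminescence; normalized to 57 uM ketoconazole full inhibition.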

[15] = qHTS Assay for Identification of Small Molecule Agonists for Hypoxia Response Element Signaling Pathway (AID 914; active means well fitted activation curve with a large enough effect in the signal ratio, with a control signal flat, not every such curve was filed as active; the % refers to the signal ratio; further: potency means the concentration at half of the fitted maximal effect); conditions: ME-180 (cervical carcinoma) HRE-bla reporter, beta-lactamase ratio, CoCl2, 17 h; activation: hits give high values
In short: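 Cells were plated overnight, pin-dosed with compound in a titration series, co-stimulated with EC50 CoCl2 and incubated 17 hours at 37 degrees Celsius. CCF4 substrate was then loaded, and AC50 values came from the 460nm/530nm ratio.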

[16] = biological target: Dual specificity protein kinase CLK4 (Homo sapiens) (UniProt Q9HAZ1); assay: qHTS Assay for Inhibitors of CDC-like Kinase 4 (ADP-FP Assay) (AID 1795); conditions: Transcreener ADP fluorescence polarization; series mostly up to 50 µM;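 further: recombinant human CLK4 phosphorylating RS repeat peptide at 1 µM ATP; nearly all actives have a fitted effect of over 60% in size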
In short: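 FP readout: Orange Transcreener ADP2 tracer (4 nM) plus ADP antibody, read after 30 min at room temperature. Kinase step: 6.25 nM Clk4, 100 uM RS peptide, 1 uM ATP, pH 7.5, 1 h.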

SMILES | Potency [1] | activity change, negative = inhibition [2] | activity change, negative = inhibition [3] | activity, negative = inhibition [4] | Potency [5] | Potency [6] | Potency [7] | Potency [8] | Potency [9] | Potency [10] | outcome [11] | Potency [12] | Potency [13] | Potency [14] | Potency [15] | Potency [16]
COc1ncc2nc(-c3cn(C)c4ccccc34)c(=O)n(C[C@H]3CCCO3)c2n1 | > 11.4 µM | -6.51% | 3.98% | -5.17% | > 9.22 µM | > 46 µM | inactive | inactive | inactive | inactive | inactive | – | – | – | – | –
COc1cccc(Cn2c(=O)c(-c3cn(C)c4ccccc34)nc3cnc(OC)nc32)c1 | > 11.4 µM | – | 1.88% | – | > 9.22 µM | > 46 µM | inactive | inactive | inactive | inactive | inactive | 15.8 µM (active) | inactive | inactive | – | –
N#CCCn1c(=O)c(-c2ccc(F)cc2)nc2cnc(N3CCNCC3)nc21 | > 11.4 µM | – | – | – | > 9.22 µM | > 46 µM | inactive | inactive | inactive | inactive | inactive | – | inactive | inactive | 3.16 µM (active) | –
CCNc1ncc2nc(-c3cc(F)cc(F)c3)c(=O)n(Cc3ccc(F)cc3)c2n1 | > 11.4 µM | 20.2% | 28.9% | – | – | > 46 µM | inactive | inactive | inactive | inactive | inactive | – | inactive | – | 2 µM (active) | –
Cc1noc(C)c1-c1nccc(N(C)C)n1 | > 11.4 µM | 2.07% | -4.83% | 15.8% | > 46 µM | > 46 µM | inactive | inactive | – | inactive | inactive | 0.631 µM (active) | inactive | inactive | – | inactive
COc1ccccc1CNc1ccnc(-c2ccc(C(=O)N(C)C)cc2)n1 | > 11.4 µM | -10.9% | 4.15% | -1.46% | > 46 µM | > 46 µM | inactive | inactive | – | inactive | inactive | 12.6 µM (active) | inactive | inactive | – | inactive
O=c1cnc2cnc(Oc3cccc(Cl)c3)nc2n1CCc1ccccc1 | > 11.4 µM | – | – | -20.1% | > 9.22 µM | > 46 µM | inactive | 2.24 µM (active) | 3.55 µM (active) | inactive | inactive | – | inactive | – | – | –

Reference: PubChem BioAssay (NCATS)
